Source: PubChem
This is a sample that favours compounds with a hit; in the whole collection about 9.6% have one here.
hDAT+cocaine – human DAT dopamine uptake with cocaine, either direction | Q01959 | LLC-PK1 hDAT cells, [14C]-dopamine uptake with cocaine IC80; actives deviate in either direction | B-score at 10 µM | 110,000 compounds, 1.3% hits;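 active means Z score or B-score, a plate-position-corrected score, falls beyond the plate's 99.7% confidence bounds, in either direction; inactive means both scores lie inside the 99.7% bounds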
Target sequence (Q01959 whole entry, looked up): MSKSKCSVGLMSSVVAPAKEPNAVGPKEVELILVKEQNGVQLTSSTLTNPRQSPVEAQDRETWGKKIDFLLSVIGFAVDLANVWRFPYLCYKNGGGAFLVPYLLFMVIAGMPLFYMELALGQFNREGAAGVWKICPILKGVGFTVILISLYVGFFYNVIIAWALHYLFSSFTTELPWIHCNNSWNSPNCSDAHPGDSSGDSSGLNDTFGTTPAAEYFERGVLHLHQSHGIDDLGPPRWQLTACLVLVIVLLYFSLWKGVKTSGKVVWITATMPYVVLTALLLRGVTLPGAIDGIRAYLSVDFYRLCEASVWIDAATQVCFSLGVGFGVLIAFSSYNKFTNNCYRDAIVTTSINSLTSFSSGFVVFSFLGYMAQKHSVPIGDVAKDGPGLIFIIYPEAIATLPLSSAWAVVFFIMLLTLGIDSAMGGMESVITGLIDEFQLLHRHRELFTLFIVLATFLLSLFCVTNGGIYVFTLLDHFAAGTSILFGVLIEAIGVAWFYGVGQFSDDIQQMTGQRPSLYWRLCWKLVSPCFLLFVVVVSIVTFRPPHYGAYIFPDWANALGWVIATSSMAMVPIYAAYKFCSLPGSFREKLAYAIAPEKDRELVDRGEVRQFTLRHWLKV
PostGolgi ctrl – inhibits growth of the yeast control strain. efflux-deficient yeast background strain, growth absorbance A615, 16 h. inhibition, % at 10 µM. 98,000 compounds, 5% hits
Cav3 T inh – human Cav3.2 channel inhibition, primary screen; B-score at 10 µM; 100,000 compounds, 4% hits; Cav3.2-expressing cells, Fluo-4 calcium fluorescence FDSS; stronger effect = lower value; AID 449739;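 active means single-dose well whose peak fluorescence ratio is a statistical outlier from its plate by either plate-standardised score or position-corrected B-score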
PLAP activator – activates human placental alkaline phosphatase; P05187; purified PLAP enzyme, luminescent substrate read-out; stronger effect = higher value; activation fold at 20 µM; 96,000 compounds, 1.2% hits; AID 696; in the data active means activation fold above about 2
PostGolgi yeast – growth inhibition of a yeast mutant, post-Golgi transport screen. post-Golgi transport phenotypic cell assay. inhibition, % at 10 µM. 98,000 compounds, 0.9% hits;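 further: yeast cells grown in 1536-well plates; yeast grown about 18 h at 30C before absorbance read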
Numbers stand for hits; n = inactive; x = no result shown. Unless noted, no stated cut-off is given here; in the data, active means inhibition above about 30%; inactive means the rest.

SMILES	hDAT+cocaine	PostGolgi ctrl	Cav3 T inh	PLAP activator	PostGolgi yeast
Cc1occc1-c1nnc(SCC(N)=O)n1Cc1ccccc1	n	n	n	n	n
c1ccc2c(c1)c1ccccc1n1c(-c3ccc4c(c3)OCO4)nnc21	n	43	n	n	n
COC(=O)c1ccccc1NC(=O)CNc1cc(Cl)ccc1N1CCOCC1	n	35	n	n	n
Oc1cnn(-c2ccccc2)c1	n	32	n	n	n
OC(CN1CCN(c2ccccc2)CC1)Cn1c2ccccc2c2ccccc21 (stereo not given)	n	36	n	n	n
CC1(C)CC(=O)c2cc(C(=O)NCc3ccco3)c(=O)n(-c3ccccc3)c2C1	n	n	4.1	n	n
Cn1c(=O)c2c(ncn2CC(O)CNc2ccc(Br)cc2)n(C)c1=O (stereo not given)	n	n	n	n	n
O=C(Nc1ccc(F)cc1)c1cn(-c2ccccc2)nc1-c1ccncc1	n	x	n	x	x
O=C(NC1CCCCCC1)c1nnc(Cc2ccc(Cl)cc2)o1	n	x	n	x	x
CCNc1ccc2noc3c2c1C(=O)c1ccccc1-3	n	x	n	x	x
Cc1ccc(C)c2c1[nH]c1ccc([N+](=O)[O-])cc12	n	54.3	n	n	n
CCC(C)NS(=O)(=O)c1ccc(NC(C)=O)cc1 (stereo not given)	n	x	n	x	x
COc1ccc(CNC(=O)c2onc(C)c2Cl)cc1	n	n	n	x	n
CCc1c(C)sc(NC(=O)c2ccco2)c1C(=O)N1CCCCC1	n	n	n	n	n
CCc1ccc(NC(=O)CCc2nc3cccnc3n2Cc2ccc(OC)cc2)cc1	n	n	-6.9	n	n
O=c1cc2c(nn1Cc1ccccc1Cl)-c1ccccc1CC2	n	43	n	n	n
Cc1ccc(C)c(-n2nnnc2SCC(=O)NCCC2=CCCCC2)c1	n	39	-7	n	n
O=c1c(C=NCCCn2ccnc2)c(-c2ccccc2)[nH]n1-c1nc2ccccc2s1	n	n	n	n	n
CSc1nc2nc(-c3ccccc3)cc(C(F)(F)F)n2n1	n	n	n	n	n
Cc1cccnc1NC(=O)COc1ccc2oc3c(c2c1)CCCC3	n	n	-5.64	x	n
Cc1cc(S(=O)(=O)N2CCN(c3ccccc3C)CC2)ccc1F	n	30	n	n	n
O=c1cc2c(nn1Cc1ccc(Cl)cc1)-c1ccccc1CC2	n	48	n	2	n
O=C(Cn1c(O)c(/C=C2\C=Nc3ccc(Br)cc32)sc1=O)N1CCCC1	x	37	x	n	n
CSc1ncc(Cl)c(C(=O)Nc2nnc(SC)s2)n1	n	n	n	n	n
Cc1occc1-c1nnc(SCC(=O)N2CCOCC2)n1CCc1ccccc1	n	n	n	n	n
SMILES	hDAT+cocaine	PostGolgi ctrl	Cav3 T inh	PLAP activator	PostGolgi yeast
COc1ccc(C(=O)NCCCc2nc3ccccc3n2Cc2cc(C)ccc2C)cc1OC	n	x	n	x	x
N#Cc1ccc(CSc2ncnc3c2cnn3Cc2ccccc2)cc1	n	39	n	n	n
[O-][n+]1onc2c1CCc1nnc(-c3ccccc3)cc1-2	n	32	n	n	n
CCOC(=O)C1=C(CC)Nc2ccccc2N=C1NC(=O)Cn1cnc2ccccc2c1=O	n	n	n	n	n
O=C(Cc1csc(N2CCOCC2)n1)N/N=C/c1ccc(F)cc1	n	n	n	n	n
Cc1cc(C(C)(C)C)c(O)c(C(C)(C)C)c1	n	x	n	x	x
Cc1ccc(S(=O)(=O)Nc2nc3ccccc3nc2N2CCN(c3ccccc3F)CC2)cc1	n	n	-3.6	n	n
CCCNS(=O)(=O)c1ccc(CCC(=O)Nc2cc(Cl)ccc2Oc2ccccc2)cc1	n	x	-7	x	x
CCOc1ncccc1C(=O)OCC(=O)Nc1cc(C(=O)OC)ccc1C(=O)OC	x	x	x	n	x
Fc1ccccc1Cn1nnc2c(-n3ccnc3)ncnc21	n	n	n	n	n
O=C(CSc1nnc2scc(-c3ccccc3)n12)N1CCN(Cc2ccccc2)CC1	2.1	n	n	n	n
C=CCNC(=S)NNC(=O)c1ccc(OCCCC)cc1	n	x	n	x	x
CCOC(=O)c1sc(NC(=O)/C=C/c2cnn(C)c2C)c(C(=O)OC(C)C)c1C	n	n	n	n	n
Cc1c2c([n+]3n1CCC3)CC(C)(C)CC2=O	n	n	n	n	n
Cc1ccc(O)c(Sc2cc(C)ccc2O)c1	n	n	x	2.5	n
Cc1cc(NC(c2ccc(Cl)cc2)c2ccc3cccnc3c2O)no1 (stereo not given)	n	n	-4.1	2	n
Cc1nc2cc(NCc3nc4ccccc4n3Cc3ccccc3)ccc2n1C	x	n	x	n	n
CCCCCC(=O)NC(=S)Nc1ccc(N2CCCCC2)c(Cl)c1	n	n	n	n	n
CCCCC(=O)Nc1ccc(F)c(Cl)c1	n	n	n	n	n
O=C(Nc1ccc(Cn2cccn2)cc1)c1ccc(COc2ccc(Br)cc2)cc1	n	n	n	n	n
CCOC(=O)c1cnc2ccccc2c1NCCc1ccc(OC)c(OC)c1	n	n	n	n	n
Cc1nc(CS(=O)(=O)c2ccccc2)cc(Sc2ccc(Cl)cc2Cl)n1	n	37	-5.7	n	n
Cc1cccc(C(=O)N2CCN(c3ccc([N+](=O)[O-])c(NCc4ccco4)c3)CC2)c1	n	39	n	n	n
CCN(CC)CCOC(=O)C1(c2ccc(OC)c(OC)c2)CCCC1	n	50	n	n	n
COc1ccc(CN2CC(C(=O)NCCCN3CCCCCC3)CC2=O)cc1 (stereo not given)	n	n	n	n	n
SMILES	hDAT+cocaine	PostGolgi ctrl	Cav3 T inh	PLAP activator	PostGolgi yeast
CSc1cccc(NC(=O)CN(C)S(=O)(=O)c2ccccc2)c1	n	n	n	n	n
COc1ccc(OC)c(S(=O)(=O)N2CCC(C(=O)Nc3ccc(C)c(C)c3)CC2)c1	n	n	-7.2	n	n
COc1cc(/C=N\Nc2nc3ccccc3o2)cc(OC)c1OC	n	x	n	x	x
CC(C)NC(=O)c1ccc(C2SCC(=O)N2Cc2ccccc2)cc1 (stereo not given)	n	x	n	x	x
Cc1cccc(NCc2nc3ccccc3n2Cc2ccccc2)c1	n	66	x	n	54
CC(=O)c1ccc(NC(=O)Nc2cccc(Cl)c2)cc1	-3.9	n	n	n	n
O=C(Nc1ccc2c(c1)OCCO2)C1CCN(C(=O)c2ccccc2)CC1	n	31	n	n	n
Cn1c(=O)c2nc(-c3ccccc3)oc2c2ccccc21	n	61	n	n	n
O=C1CCCc2c1cc(-c1ccccc1)n2-c1ccccc1	n	51	n	n	n
O=C1c2cccc3c(Cl)ccc(c23)C(=O)N1O	n	34	n	n	n
